Drawing on PubChem BioAssay, this text covers z-score for 32 compounds.

The structures appear in SMILES notation.

A short description of this test: mitochondrial membrane potential change in A549 cells, profiling panel, cell-based, JC-1 fluorescence, basal, 24 h, 100 nL (AID 1138).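 Also: A549 lung adenocarcinoma cells under basal conditions with no added stimulus; test concentration not given here.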 The settings on record: higher = more signal.
Consider `COc1ccc([Si](C)(C)[C@@H]2[C@@H](CCO)O[C@]3(C(=O)N(Cc4cccc(N5CCOC5=O)c4)c4ccccc43)[C@H]2C)cc1`, for which the z-score is -0.393.

`COCCOC(=O)N1C(=O)[C@@]2(c3ccccc31)[C@H](C(N)=O)[C@H]1C(=O)O[C@H](c3ccccc3)[C@H](c3ccccc3)N1[C@@H]2c1ccc(O)cc1` returned a z-score of 0.381.

On to `O=C1C[C@@](C(=O)NCc2ccccc2)(c2ccc([N+](=O)[O-])cc2)[C@@H](c2ccc(CO)cc2)N1CC12CC3CC(CC(C3)C1)C2`, for which the z-score came out at 1.44.

Take `COCC(=C=CC[C@H](O)c1cccc(OCCO)c1)CCO`: the z-score was -0.0195.

For the compound `COCCCNC(=O)[C@@]1(Cc2ccccc2CN=[N+]=[N-])N=C(c2ccc(OCCCO)cc2)O[C@H]1c1ccccc1CN=[N+]=[N-]`, the z-score was -0.556.

`COC(=O)[C@]1(Cc2ccccc2)N=C(c2ccc(OCCCO)cc2)O[C@@H]1c1ccccc1N=[N+]=[N-]`: the z-score was -1.24.

`COC(=O)[C@@]1(Cc2ccc(F)cc2)[C@H]2c3cc(C(=O)N(C)C)n(Cc4ccc(C)o4)c3C[C@H]2CN1C(=O)c1ccccc1` came in with a z-score of 0.546.

On to `CC(C)=CCCC(C)=CC(O)C1C=CC2C(=O)N(c3ccccc3)C(=O)C2N1Nc1ccc(C(C)C)cc1` (configuration not stated), for which the z-score amounted to 0.0344.

Compound `COc1ccccc1CN1C(=O)c2ccccc2[C@@H](C(=O)NCc2ccccc2)[C@@H]1c1ccc(CO)cc1` had a z-score of 1.03.

As for `CC#CC(=O)Oc1ccc(Br)cc1C=CC(=O)OCC`, the z-score is -0.817.

As for `O=C(NC1CC1)[C@@H]1c2ccccc2C(=O)N(C2Cc3ccccc3C2)[C@H]1c1ccc(CO)cc1`, the z-score is 1.64.

Turning to `COCCCNC(=O)[C@@H]1c2ccccc2C(=O)N(Cc2ccccc2OC)[C@H]1c1ccc(CO)cc1`, the z-score was -0.374.

`O=C(O)[C@H](Cc1ccccc1)n1cc(-c2ccccc2)nn1`: the z-score is -0.469.

Compound `C=CC[C@]1(C(=O)NCc2ccccc2)N=C(c2ccc(OCCCO)cc2)O[C@H]1c1ccccc1CN=[N+]=[N-]` displayed a z-score of 1.22.

For `CN1C(=O)C2C=CC(C(O)c3ccc(F)cc3)N(N(c3ccccc3)c3ccccc3)C2C1=O` (configuration not stated), the z-score was 0.351.

Consider `C=CCC(OC(C)=O)[C@@H]1[C@@H](N(Cc2ccc(-c3cccc(C(F)(F)F)c3)o2)C(=O)Cc2ccc(OC)cc2)c2cc(OCCCO)ccc2N1C(=O)c1ccc2ccccc2c1` (some centres not stated), for which the z-score was -0.322.

Turning to `CN(C)CCCCCCNC(=O)[C@@H]1C[C@@H]2C(=O)N[C@@H](CCCC[N+](C)(C)C)C(=O)N2[C@@H]1c1ccc(O)cc1`, the z-score is -0.147.

`CC(C)CNC(=O)[C@@]1(Cc2ccccc2I)c2ccccc2C(=O)N(Cc2ccccc2C(F)(F)F)[C@H]1c1ccc(CO)cc1`: the z-score is -0.171.

Turning to `C=CC[C@]1(C(N)=O)N=C(c2ccc(OCCCO)cc2)O[C@H]1c1ccccc1`, the z-score was -0.852.

In the case of `COCCCNC(=O)[C@@]1(Sc2ccc(C)cc2)CC(=O)N(Cc2ccccc2Cl)[C@@H]1c1ccc(CO)cc1`, the z-score is -0.689.

Consider `CCCC=C(CCC)[C@@H](NC(=O)OCC(C)C)c1ccccc1`, for which the z-score was -0.138.

Turning to `OCC1C=C(/C=C/c2ccccc2)CN1Cc1ccccc1Br` (configuration not stated), the z-score came out at 0.426.

In the case of `CN1C(=O)C2C=CC(C(O)C=Cc3ccc([N+](=O)[O-])cc3)N(Nc3ccccc3)C2C1=O` (configuration not stated), the z-score is 0.509.

As for `COC(=O)[C@@]1(Cc2ccccc2)[C@H]2c3cc(C(=O)N4CCCC4)n(Cc4ccc(O)c(OC)c4)c3C[C@H]2CN1C(=O)c1ccccc1`, the z-score came out at 1.15.

In turn, `CN(C)CCCCCCNC(=O)[C@@H]1C[C@@H]2C(=O)N3CCC[C@H]3C(=O)N2[C@@H]1c1ccc(O)cc1` gave a z-score of 0.334.

In the case of `C[N+](C)(C)CCCC[C@@H]1NC(=O)[C@H]2C[C@@H](C(=O)NCCCCCCNC(=O)CS)[C@@H](c3ccc(O)cc3)N2C1=O`, the z-score was -0.459.

`COC(=O)C(CC#Cc1ccc2c(c1)[C@]1(C(=O)N2)[C@H](c2ccccc2OCCO)N2[C@H](c3ccccc3)[C@H](c3ccccc3)OC(=O)[C@H]2[C@@H]1C(=O)O)C(=O)OC`: the z-score came out at 0.621.

Turning to `NCCCCCNC(=O)[C@H]1C[C@H]2C(=O)N3CCC[C@H]3C(=O)N2[C@H]1c1ccc(O)cc1`, the z-score was -0.373.

The compound `C=CCC(OC(C)=O)[C@@H]1[C@@H](N(Cc2ccc(-c3ccccc3)cc2)C(=O)Cc2ccc(F)cc2)c2cc(OCCCO)ccc2N1C(=O)c1ccc2ccccc2c1` (some centres not stated) had a z-score of 1.73.

`CCOc1ccc(N2C(=O)CSC2c2cccc([N+](=O)[O-])c2)cc1` (configuration not stated) gave a z-score of 0.56.

Turning to `C=C(CCCC)/C(=C/C[C@H](OC(C)=O)c1ccccc1OCCO)c1cnc2ccccc2c1`, the z-score amounted to 1.76.

Compound `C=CC[C@]1(C(N)=O)COC(c2ccc(OCCCO)cc2)=N1` displayed a z-score of 0.359.
